From PubChem BioAssay (NCATS) come the findings set out here.

Inconclusive results are not listed. Unmarked numbers belong to inactive results. Calls of active or inactive are those of the source. Calls follow the shape of the dose curve; as a rule, active = well fitted curve in the direction sought with a large enough effect; inconclusive = small, poorly fitted or top-dose-only effect, or another doubt; inactive = no such curve, though single readings can be large; an effect the other way counts as inactive or inconclusive.

Test [1] is described as follows: NS1 protein of Zika virus - qHTS assay to identify small molecule inhibitors in human HEK 293 cells (AID 1347053).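 Also: series mostly up to about 46 µM; plate controls were infected untreated cells for no effect and uninfected cells for full effect; nearly all actives have a fitted effect of over 55% in size.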 The gist of the method:
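Readout was TR-FRET using paired anti-NS1 antibodies after 24 h infection of HEK 293 cells with ZIKV MR766 (MOI = 0.5). Compound preceded virus by 1 h; reduced signal reflects lower NS1 expression.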
Background: Quantitative high-throughput screening tests each substance at several concentrations.

Test [2] can be described thus: qHTS of pediatric cancer cell lines to identify multiple opportunities for drug repurposing: Primary screen for TC32 cells (AID 1347089). Also: % is scaled to controls: 0 for no effect and ±100 for the full control effect; nearly all actives have a fitted effect of over 60% in size. The gist of the method:
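qHTS, TC32, 48 h drug treatment, CellTiter-Glo luminescence as a proxy for metabolically active cells; primary top concentration 46 µM (MIPE 11-pt, NPC 8-pt); confirmatory 11-pt.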

A short description of test [3]: qHTS of pediatric cancer cell lines to identify multiple opportunities for drug repurposing: Primary screen for DAOY cells (AID 1347090).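 Also: series mostly up to about 46 µM; plate controls were DMSO for no effect and bortezomib for full effect; nearly all actives have a fitted effect of over 55% in size.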 The gist of the method:
(§1)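 Eight- or eleven-point concentration series, 48 h treatment at 37 degrees C in growth media; readout CellTiter-Glo luminescence. Potency and efficacy were taken from the concentration-response curves.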

Test [4] in a line: qHTS of pediatric cancer cell lines to identify multiple opportunities for drug repurposing: Primary screen for SJ-GBM2 cells (AID 1347091).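 Also: plate controls were DMSO neutral control for no effect and bortezomib for full effect.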 The gist of the method:
as §1

Test [5] is described as follows: qHTS of pediatric cancer cell lines to identify multiple opportunities for drug repurposing: Primary screen for A673 cells (AID 1347092). Also: % is scaled to controls: 0 for no effect and ±100 for the full control effect; nearly all actives have a fitted effect of over 45% in size. The gist of the method: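 Luminescence from CellTiter-Glo, taken after 15 min at room temperature, served as the proxy for metabolically active cells following 48 h treatment. Both potency and efficacy were taken from curves fitted to the titration data.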

Test [6] in a line: qHTS of pediatric cancer cell lines to identify multiple opportunities for drug repurposing: Primary screen for SK-N-MC cells (AID 1347093). Also: potency is read from the fitted curve at half-maximal effect.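 As to activity change, negative = cytotoxic: series mostly up to about 46 µM; plate controls were DMSO neutral control for no effect and bortezomib for full effect.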 The gist of the method:
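Metabolically active cells were quantified by ATP-dependent luminescence (CellTiter-Glo, 15 min at room temperature) following 48 h treatment. Cells had been plated at 500-1,000 per well and settled for 5 h beforehand.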

A short description of test [7]: qHTS of pediatric cancer cell lines to identify multiple opportunities for drug repurposing: Primary screen for BT-37 cells (AID 1347094).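 Also: series mostly up to about 57 µM; plate controls were DMSO for no effect and bortezomib for full effect.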 The gist of the method:
(§2)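 Luminescence from CellTiter-Glo served as readout of metabolically active cells after 48 h compound exposure. Titrations: MIPE 11-point, from 0.78 nM; NPC 8-point, from 0.59 nM (final). Concentration-response curves came straight from the primary screen.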

A short description of test [8]: qHTS of pediatric cancer cell lines to identify multiple opportunities for drug repurposing: Primary screen for NB-EBc1 cells (AID 1347095).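 Also: plate controls were DMSO neutral control for no effect and bortezomib for full effect.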 The gist of the method:
as §2

A short description of test [9]: qHTS of pediatric cancer cell lines to identify multiple opportunities for drug repurposing: Primary screen for Saos-2 cells (AID 1347097). Also: % is scaled to controls: 0 for no effect and ±100 for the full control effect; nearly all actives have a fitted effect of over 40% in size. The gist of the method: as §2
The nature of test [10]: qHTS of pediatric cancer cell lines to identify multiple opportunities for drug repurposing: Primary screen for SK-N-SH cells (AID 1347098).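 Also: DMSO served as neutral control and bortezomib at 2.3 µM as positive control; % is scaled to controls: 0 for no effect and ±100 for the full control effect; nearly all actives have a fitted effect of over 65% in size.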 The gist of the method:
(§3)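 Cells (500-1,000/well) rested 5 h, then received compounds for 48 h; metabolically active cells were measured by CellTiter-Glo luminescence. Final concentrations spanned up to 46 µM (MIPE, 11-point) or 0.59 nM-46 µM (NPC, 8-point) in primary screens, 11-point in follow-ups.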

A short description of test [11]: qHTS of pediatric cancer cell lines to identify multiple opportunities for drug repurposing: Primary screen for NB1643 cells (AID 1347099).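 Also: plate controls were DMSO neutral control for no effect and bortezomib positive control for full effect; nearly all actives have a fitted effect of over 50% in size.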 The gist of the method: as §2
Test [12] in a line: qHTS of pediatric cancer cell lines to identify multiple opportunities for drug repurposing: Primary screen for LAN-5 cells (AID 1347100).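 Also: plate controls were DMSO neutral control for no effect and bortezomib positive control for full effect.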 The gist of the method: (§4)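 Cells (500-1,000/well) in growth media were settled 5 h at 37 degrees C, then given compounds for 48 h. Viability was read as CellTiter-Glo luminescence. Primary runs used MIPE at 11 points (0.78 nM-46 µM) and NPC at 8 points (0.59 nM-46 µM); follow-ups used 11 points.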

Test [13] can be described thus: qHTS of pediatric cancer cell lines to identify multiple opportunities for drug repurposing: Primary screen for BT-12 cells (AID 1347101).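 Also: plate controls were DMSO for no effect and bortezomib positive control for full effect; nearly all actives have a fitted effect of over 25% in size.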 The gist of the method:
as §3

Test [14] can be described thus: qHTS of pediatric cancer cell lines to identify multiple opportunities for drug repurposing: Primary screen for U-2 OS cells (AID 1347096).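 Also: plate controls were DMSO wells for no effect and bortezomib positive control wells for full effect; nearly all actives have a fitted effect of over 50% in size.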 The gist of the method:
as §4

As to `Cc1ncc(COP(=O)(O)O)c(C=O)c1O`, the Potency entry in test [1], in test [2], in test [3], in test [4], in [5] and in test [6] was “inactive” in each case. The Potency entry in [7], in test [8], in test [9], in [10], in test [11] and in test [12] was “inactive” throughout. In [13], the Potency result is “inactive”.
As for `O=c1[nH]c(=O)c2[nH]c(=O)[nH]c2[nH]1`, the activity change, negative = inhibition in [1] is -8.7% [at 9.2 µM]. For the same compound, the activity change, negative = cytotoxic in test [2] is -9.56% [at 9.17 µM]; in [3], -3.8% [at 9.22 µM]; in [4], 1.34% [at 9.22 µM]; in test [5] it was -14.8% [at 9.22 µM]; in test [7], 0.299% [at 11.5 µM]; in test [8], -4.54% [at 9.22 µM]. Moreover, the activity change, negative = cytotoxic in test [10] was 13.8% [at 11.4 µM]; in test [11], -5.19% [at 9.22 µM]; in test [12] it was 19.2% [at 9.22 µM]; in test [13] it was 3.54% [at 11.5 µM].
Consider `Cc1cc2nc3c(=O)[nH]c(=O)nc-3n(C[C@H](O)[C@H](O)[C@H](O)CO)c2cc1C`, for which the Potency entry in [1], in [2], in [3], in test [4], in test [6] and in test [7] was “inactive” each time. In addition, the Potency result in test [8], in test [14], in test [9], in [10], in test [11] and in [12] was “inactive” in each case. Also, the Potency result in test [13] is “inactive”.
Take `C[C@@H]1CCN(C(=O)[C@H](CCCN=C(N)N)NS(=O)(=O)c2cccc3c2NC[C@H](C)C3)[C@@H](C(=O)O)C1`: the Potency entry in [1], in test [2], in test [3], in test [4], in test [6] and in [7] was “inactive” each time. Besides, the Potency entry in test [8], in [14], in [9], in [10], in test [11] and in test [12] was “inactive” throughout. Also, the Potency entry in test [13] was “inactive”.
For the compound `CC(COc1ccccc1)NC(C)C(O)c1ccc(O)cc1` (stereo not given), the Potency entry in test [1], in test [2], in test [3], in [4], in [6] and in test [7] was “inactive” in each case. The Potency result in [8], in test [9], in [10], in test [11], in [12] and in [13] was “inactive” each time.
`O=C1NS(=O)(=O)c2ccccc21`: the Potency entry in [1], in [2], in [3], in test [4], in test [5] and in test [6] was “inactive” in each case. For the same compound, the Potency result in [7], in test [8], in test [9], in test [10], in test [11] and in test [12] was “inactive” in each case. In addition, the Potency result in test [13] was “inactive”.
As for `O=C(O)c1ccccc1-c1ccc(C(F)(F)F)cc1`, the Potency entry in test [1], in test [2], in [3], in test [4], in test [6] and in test [7] was “inactive” in each case. The Potency entry in [8], in test [9], in [10], in [11], in test [12] and in test [13] was “inactive” each time.
Take `Cc1c(Cl)cccc1Nc1ccccc1C(=O)O`: the Potency result in test [1], in test [2], in test [3], in test [4], in test [5] and in test [7] was “inactive” throughout. Also, the Potency result in test [10], in [12] and in test [13] was “inactive” throughout. Besides, the Potency in test [6] was 18.8 µM (active).
`OCC(O)CN1CCN(c2ccccc2)CC1` (stereo not given): the Potency entry in test [1], in [2], in test [3], in [4], in test [5] and in test [6] was “inactive” each time. The Potency result in [7], in test [8], in [9], in test [10], in test [11] and in [12] was “inactive” each time. The Potency result in test [13] is “inactive”.
With `CCOc1nc2cccc(C(=O)O)c2n1Cc1ccc(-c2ccccc2-c2nn[nH]n2)cc1`, the Potency result in test [1], in test [2], in test [3], in test [4], in test [5] and in test [7] was “inactive” throughout. Also, the Potency result in test [8], in test [14], in test [9], in test [10], in [11] and in [12] was “inactive” each time. Further, the Potency entry in test [13] was “inactive”.
On to `NS(=O)(=O)c1cc2c(cc1Cl)NC(CSCc1ccccc1)=NS2(=O)=O`, for which the Potency result in test [1], in test [2], in test [3], in [4], in test [6] and in test [7] was “inactive” each time. Also, the Potency result in test [8], in test [14], in test [10], in test [11], in [12] and in test [13] was “inactive” throughout.
As for `CC1CC(OC(=O)C(O)c2ccccc2)CC(C)(C)N1C` (stereo not given), the Potency result in [1], in test [2], in test [3], in [4], in test [6] and in test [7] was “inactive” throughout. The Potency result in [8], in [14], in test [9], in [10], in test [11] and in test [12] was “inactive” in each case. In addition, in test [13], the Potency result is “inactive”.
`CN(C)CCCO[C@@H]1[C@H]2OC(C)(C)O[C@H]2O[C@@H]1C(O)CO` (stereo not given in full): the Potency result in test [1], in test [2], in test [3], in [4], in test [5] and in test [6] was “inactive” in each case. Besides, the Potency result in test [7], in test [8], in test [9], in test [10], in test [11] and in test [12] was “inactive” in each case. Moreover, the Potency entry in test [13] was “inactive”.
Take `Oc1cn2c(n1)Nc1ccc(Cl)c(Cl)c1C2`: the Potency result in test [1], in [2], in test [3], in test [4], in [6] and in test [7] was “inactive” in each case. The Potency result in test [8], in test [14], in test [9], in test [10], in test [11] and in [12] was “inactive” in each case. Moreover, in test [13], the Potency entry was “inactive”.
As for `CC12CCC(CC1)C(C)(C)O2`, the Potency entry in test [1], in test [2], in [3], in test [4], in test [5] and in test [6] was “inactive” in each case. Moreover, the Potency result in test [7], in test [8], in [9], in test [10], in test [11] and in test [12] was “inactive” in each case. In [13], the Potency entry was “inactive”.
Take `O=c1cc[nH]c(=O)[nH]1`: the Potency entry in test [1], in test [2], in test [3], in [4], in test [6] and in test [7] was “inactive” in each case. In addition, the Potency entry in [8], in [14], in [9], in test [10], in [11] and in [12] was “inactive” in each case. Further, the Potency entry in [13] was “inactive”.
